Measurements reported in PubChem BioAssay (NCI).
The panel holds about 79,000 compounds, 15% with a hit somewhere; the sample as a whole holds those more often. Unmarked numbers belong to inactive results. Calls of active or inactive are those of the source. Rule as the data show it: active = growth inhibition above about 70%; inactive = the rest.

Assays:
[1] = NCI Yeast Anticancer Drug Screen. Data for the rad50 strain (AID 155);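 also: 0% = growth of vehicle-only cultures of the same strain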; conditions: S. cerevisiae rad50 strain growth inhibition, hits give high values; at 50.0 µM unless noted
How it was run: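 DNA repair mutant yeast, compound exposure, growth read-out; inhibition is taken relative to vehicle.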

[2] = NCI Yeast Anticancer Drug Screen. Data for the mec2-1 strain (AID 157); conditions: S. cerevisiae mec2-1 strain, hits give high values; at 50.0 µM unless noted
How it was run: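 mec2-1 yeast strain, carrying an alteration in DNA damage repair or cell cycle control, was exposed to compounds; growth inhibition was measured relative to vehicle-treated controls.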

[3] = NCI Yeast Anticancer Drug Screen. Data for the sgs1 mgt1 strain (AID 161);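 also: 0% = growth of cultures given vehicle only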; conditions: S. cerevisiae sgs1 mgt1 strain, hits give high values; at 50.0 µM unless noted
How it was run: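 Compounds are added to genetically altered yeast, and growth is compared with cultures given vehicle alone to give percent inhibition.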

[4] = NCI Yeast Anticancer Drug Screen. Data for the cln2 rad14 strain (AID 165);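 also: 0% = growth equal to vehicle treated cultures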; conditions: S. cerevisiae cln2 rad14 strain, hits give high values; at 50.0 µM unless noted
How it was run: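 Yeast carrying cln2 and rad14 alterations (cell cycle control and DNA damage repair) were exposed to compounds. Growth inhibition was measured against vehicle-treated controls.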

[5] = NCI Yeast Anticancer Drug Screen. Data for the bub3 strain (AID 167); conditions: S. cerevisiae bub3 mutant strain, hits give high values; at 50.0 µM unless noted
How it was run: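 In this screen, a yeast mutant lacking normal mitotic checkpoint function is challenged with compound. Relative growth versus vehicle gives the inhibition value.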

[6] = NCI Yeast Anticancer Drug Screen. Data for the mlh1 rad18 strain (AID 175); conditions: S. cerevisiae mlh1 rad18 strain growth inhibition, hits give high values; at 50.0 µM unless noted
How it was run: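 Growth inhibition of the yeast strain was measured after compound exposure and expressed relative to vehicle-treated controls. The strain carries defined defects in DNA damage repair.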

Compound	growth inhibition [1]	growth inhibition [2]	growth inhibition [3]	growth inhibition [4]	growth inhibition [5]	growth inhibition [6]
CCOc1ccc(C(=O)C[N+]2(CCc3ccccc3)CCOCC2)cc1	-12.9%	6.3%	11.6%	6.2%	-0.7%	41%
O=C(Nc1ccc(Cl)c(Cl)c1)N(CCO)Cc1ccccc1	88.7% (active)	97% (active)	97.2% (active)	90% (active)	95.5% (active)	94.4% (active)
O=[N+]([O-])c1cccc(/C=C/c2ccnc3ccccc23)c1	10.2%	-13.1%	2.95%	5.65%	19.4%	4.15%
CCN1C(=O)C(=O)C(c2ccccc2)(c2ccccc2)C1=O	-6.3%	-3.65%	-4.65%	-21.6%	2.9%	46.9%
COc1ccc(C2S/C(=C\c3ccc([N+](=O)[O-])cc3)C(=O)N2NC(=O)Cc2ccccc2)cc1 (configuration not stated)	17.9%	-7.95%	2.9%	-23.8%	11.4%	8.65%
CCN(CC)CCCC(C)Nc1cc(OC)c2nc(C)ccc2c1OC (configuration not stated)	-2.35%	-0.4%	-14.2%	-5.9%	-3.2%	14.9%
CC(C)NC(=O)OCc1c(COC(=O)NC(C)C)c(-c2ccccc2)n(C)c1-c1ccccc1	12.6%	2.05%	6.05%	-5.7%	1.85%	32.8%
Nc1cnccc1N1CCN(c2cccc3ccccc23)CC1	99% (active)	99.3% (active)	99.2% (active)	98.8% (active)	98.4% (active)	99% (active)
CCOC(=O)c1nc2ccccc2c(=O)[nH]1	-1.85%	-5%	1.5%	-32.9%	-8.6%	-2.5%
CCc1cc(C(=O)OC/C(C)=N/O)c2ccccc2n1	-18.8%	-0.65%	-10.1%	-18.4%	30.4%	-22.6%
CC1CCCCN1Cc1ccccc1COC(=O)c1ccc([N+](=O)[O-])cc1Cl (configuration not stated)	41.1%	30.4%	49.9%	8.85%	21.4%	-3.6%
Fc1ccccc1C1SCc2nc3cc4ccccc4cc3n21 (configuration not stated)	-33.6%	-17.8%	0.95%	-1.45%	-0.95%	40%
NC(=O)C1OCOC2C(CO)OCOC12 (configuration not stated)	-1.9%	-14.4%	-3%	-52.1%	-7.4%	-6.15%
C=CCSc1cccc(C)c1	-19.4%	14.9%	-12.6%	-25.6%	-14.1%	-16.1%
CCOC(=O)C1=CN=C2C(=O)N(c3ccccc3)N(C)C2(C)C1=N (configuration not stated)	-4.8%	0.95%	-19.4%	10.8%	-11.2%	12.9%
COc1ccc(-n2cnc3c2NC(C)(C)N=C3C(N)=O)c(OC)c1	-17.8%	-30.1%	-36.1%	24.9%	-10.2%	-23.2%
COCC(Br)C(OC)OC (configuration not stated)	37.5%	9.1%	58.9%	-1.05%	5.75%	68.3%
CC(C)(C)COB(OCC(C)(C)C)OCC(C)(C)C	-2.8%	-13.2%	3.55%	-29.1%	-9.55%	-15.2%
COC(=O)C(=O)c1c(C(=O)OC)nc2nnc(N)n2c1-c1cccc([N+](=O)[O-])c1	23.6%	-4.35%	3.1%	17.3%	12.4%	18%
CC1(C)N=C(N)N=C(N)N1c1ccc(N)cc1	1.7%	-3.8%	2.75%	-36.8%	-21.4%	7.8%
S=c1[nH]nc(-c2n[nH]c3ccccc23)o1	3.3%	3.6%	5.9%	-51.3%	-3%	1.25%

Compound	growth inhibition [1]	growth inhibition [2]	growth inhibition [3]	growth inhibition [4]	growth inhibition [5]	growth inhibition [6]
COCCC(=O)OCCC(C)OC (configuration not stated)	21.6%	-4.1%	3.65%	1.95%	-42.2%	-11.2%
CN(C)c1ccc(C(c2ccc(N(C)C)cc2)c2ccc([N+](=O)[O-])cc2)cc1	-3.75%	-35.7%	-48.3%	8.3%	39%	-16.8%
CCCOC(=O)c1cccnc1	-13.2%	-29.6%	-14.7%	0.7%	-6.75%	-8.65%
CC1CN(S(=O)(=O)c2ccccc2)CCN1S(=O)(=O)c1ccccc1 (configuration not stated)	-9.65%	-4.3%	-8.35%	-8.45%	1.5%	-0.55%
COc1ccccc1C1OC(N)=C(O)C1=O (configuration not stated)	-14.4%	-5.15%	7.3%	-15.3%	-2.5%	13.9%
COc1ccc2c(c1OC(C)=O)-c1cc(OC(C)=O)cc3c1C(C2)N(C(=O)CBr)CC3 (configuration not stated)	62%	54.2%	70.2% (active)	36%	20.5%	59.4%
CC1=NN(c2ccccc2)C(=O)C1O (configuration not stated)	12.1%	16.2%	-6.05%	-25.4%	-10.6%	2.5%
C=Nc1ccc(Nc2ccccc2)cc1	5.7%	-5.2%	-2.4%	-3.25%	-1.6%	3.3%
CCCCC(CC)CCC(C)O (configuration not stated)	-6.75%	-4.75%	25.6%	-40.4%	-16.8%	-14.7%
Cc1[nH]n(C(N)=S)c(=O)c1N=Nc1ccc([N+](=O)[O-])cc1Cl	57.8%	6%	66.2%	-46.5%	1.5%	53.2%
CCOC(=O)c1ccc(NC(=O)Nc2cc(Cl)ccc2C)cc1	38.9%	8.45%	16.1%	6.4%	36.2%	25.4%
Cc1ccc(N2C(=O)CC(N3CCCCC3)C2=O)cc1 (configuration not stated)	29.1%	37.7%	68.2%	13.2%	-2.05%	80.2% (active)
COc1ccc2oc3cc(Cl)ccc3c(=O)c2c1	4.8%	0.85%	-8.85%	4.35%	30.4%	14.2%
O=C(Nc1ccc(C(=O)O)cc1)Nc1cccc(Cl)c1	-6.15%	2.1%	-9.55%	-14.3%	0.65%	7.4%
C(CCC1CO1)CC1CO1 (configuration not stated)	3.25%	-21.1%	-31.6%	-27.2%	-5.45%	-22.8%
Cc1ccc(S(=O)(=O)N/N=C(/c2nc3ccc([N+](=O)[O-])cc3[nH]c2=O)C(O)c2ccc(C(O)/C(=N\NS(=O)(=O)c3ccc(C)cc3)c3nc4ccc([N+](=O)[O-])cc4[nH]c3=O)cc2)cc1 (configuration not stated)	-16.6%	-27.6%	-26.2%	0.6%	-32.7%	-10.3%
NC(=O)NN(Cc1ccc2c(c1)OCO2)N=O	-7.25%	-6%	-5.55%	-16.6%	16.2%	1.9%
C1CSCCSCCS1	11.6%	0.9%	20.1%	4.85%	28%	-4.9%
O=C(O)C[N-]CC(=O)O.OO.[O]=[V]	-16.9%	1.5%	-1.7%	-30.7%	3.75%	3.55%
NCCCc1nonc1C(=O)O	-15.2%	-39.4%	-3.85%	-4.05%	-7.3%	-13.3%
Oc1cc2c(cc1C(Nc1ncccn1)c1ccc3c(c1)OCO3)OCO2 (configuration not stated)	-0.4%	6.8%	12.8%	-16.3%	19.4%	15.3%
